A selection: hits, their analogues and other compounds. The true share with any hit is near 0.88%.
MBNL1 CUG block: MBNL1-poly(CUG) RNA binding inhibition; Q9NR56; TR-FRET MBNL1-His/biotin-(CUG)12 binding, 665/545 ratio; Potency, µM (doses to about 57.5 µM), for the others: top-dose activity change, negative = inhibition, hits mostly inhibitors; 280,000 tested, 0.036% active; AID 2675; active means well fitted inhibition curve with a large enough effect in the signal ratio, with a control signal flat, not every such curve was filed as active; inconclusive means small, poorly fitted or top-dose-only effect, or effect the other way, or a change in a side signal; inactive means no such curve, though single readings can be large or run the other way; the % refers to the signal ratio; further: potency means the concentration at half of the fitted maximal effect; on the % scale 0 is the no-effect control and ±100 the full control effect
Target sequence (Q9NR56 whole entry, looked up): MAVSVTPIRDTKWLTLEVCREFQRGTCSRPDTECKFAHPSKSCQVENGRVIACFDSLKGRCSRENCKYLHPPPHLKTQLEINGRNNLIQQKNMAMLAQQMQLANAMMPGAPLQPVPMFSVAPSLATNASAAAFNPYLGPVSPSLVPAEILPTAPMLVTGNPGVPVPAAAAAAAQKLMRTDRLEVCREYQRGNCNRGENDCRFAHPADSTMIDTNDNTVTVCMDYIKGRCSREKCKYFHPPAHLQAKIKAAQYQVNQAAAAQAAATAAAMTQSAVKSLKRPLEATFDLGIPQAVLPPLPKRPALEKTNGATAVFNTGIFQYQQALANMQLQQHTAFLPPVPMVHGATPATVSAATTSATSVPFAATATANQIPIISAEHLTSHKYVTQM
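Inhibition of protein-RNA binding appears as loss of TR-FRET between terbium anti-His antibody on MBNL1-His and streptavidin-XL665 on biotin-(CUG)12. Activity is normalized to buffer-only and uninhibited-complex controls.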
CBFb-RUNX1 inh: inhibitors of human CBF-beta and RUNX1 interaction | Q01196+Q13951 | AlphaScreen CBFb-His/RUNX1-biotin binding, biochemical | Potency, µM (titrated, usually from 59.8 µM), for inactives: top-dose activity, negative = inhibition, most hits filed as inhibitors | 230,000 tested, under 10 active | AID 1477; further: % of control where 0% means no effect
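Bead-based AlphaScreen assay; binding partners His-tagged CBF-beta and biotinylated RUNX1 at 30 nM each. Compound exposure 15 min after a 20-min protein preincubation; bead step 90 min; all steps at room temperature.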
TRHR PAM: TRH receptor (human) allosteric enhancement. P34981. TRHR cells, fluo-8 calcium fluorescence, EC20 TRH enhancement. enhancement, % at 2 µM. 360,000 tested, 0.66% active. AID 493056; in the data active means enhancement above about 30%; further: 0% is about no effect
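Enhancer read-out: after compound pinning and an initial kinetic agonist-mode read, an EC20 of TRH (10 nM final) was injected and fluo-8 calcium signal (Ex 480/Em 530) followed at 1 s/cycle for 100 cycles in TRHR-expressing cells.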
TRHR ag: agonists of human TRH receptor; AID 493084; TRHR cells, calcium flux fluo-8, FDSS agonist mode; 360,000 tested, 0.18% active; activation, % at 2 µM; in the data active means activation above about 30%; further: 0% is about no effect
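Read-out: compound-evoked intracellular calcium rise in TRHR cells, fluo-8 dye, kinetic FDSS fluorescence at 1 s/cycle following a 10-cycle baseline. Cells cultured overnight before dye loading (30 min–1.5 h, RT).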
Epigenetic derep: derepresses silenced GFP reporter in murine cells. murine LDR cells, GFP reporter derepression, 30 h. Potency, µM (series often up to 53.9 µM), for inactives: at the top dose GFP activation, usual class: activators. 280,000 tested, 0.2% active. AID 1865; further: potency means the concentration at half of the fitted maximal effect; % of control where 0% means no effect; nearly all actives have a fitted effect of over 60% in size
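Readout is the number of GFP-expressing murine LDR cells, counted by cytometry following washing. Cells were treated with compound for 30 h at 37 C; the stably integrated CMV-GFP locus is normally silent.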
IL-2 act: IL-2 activation; IL-2 activation reporter assay, cell-based qHTS; stimulated with anti-CD3/CD4/CD28 beads; in transgenic mouse T cells; activation, % (series mostly up to about 46 µM); 360,000 tested, 0.065% active; in the data active means activation above about 50%; inconclusive means mostly about 30% to 49%; further: 0% is about no effect
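Unstimulated transgenic mouse T cells; 60-min compound exposure; bead-based TCR/CD4/CD28 stimulation; 18 h culture, 37 degrees C; dual fluorescence (EGFP, DsRed) plate cytometry.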
Numbers without * were called inactive; ? = inconclusive; . = not tested or not shown; [ ] = another dose, or the depositor's remark. Unless noted, the call rests on the fitted dose curve; in most records, active means well fitted curve in the direction sought with a large enough effect; inconclusive means small, poorly fitted or top-dose-only effect, or another doubt; inactive means no such curve, though single readings can be large; an effect the other way counts as inactive or inconclusive.

SMILES	MBNL1 CUG block	CBFb-RUNX1 inh	TRHR PAM	TRHR ag	Epigenetic derep	IL-2 act
CCCN1CCN(c2ncnc3scc(C4COc5ccccc5O4)c23)CC1 (stereo unspecified)	-6%	-2%	36*	-1	2%	-1
COCCCN(Cc1ccco1)C(=O)c1cc2c(s1)-c1ccccc1OC2	.	.	-6	0	0%	.
c1cncc(-c2nc(NCc3ccc4c(c3)OCO4)c3ccccc3n2)c1	-6%	-9%	32*	2	-2%	-1
COc1ccc(C(=O)Nc2cc(C(C)=O)c(C)oc2=O)cc1	?	-2%	1	0	2%	0
COc1ccc(OCc2nc(C#N)c(NCc3ccccc3Cl)o2)cc1	.	.	41*	-1	0%	.
CN(C)C=Nc1c(Br)cc(Br)c2nonc12	6%	23%	11	141*	?	27
COc1ccc(-c2[nH]n(-c3ccc([N+](=O)[O-])cc3)c(=O)c2C=NCc2ccccc2)cc1	0%	1%	6	0	13µM*	2
O=C(NCc1ccccc1Cl)c1ccc(CS(=O)(=O)c2ccccc2)o1	-2%	.	-5	2	.	-1
COc1ccc2c(Cl)c(C(=O)N/N=C3\CCCC(=O)C3)sc2c1	?	?	4	-1	11µM*	0
O=C(CSCc1ccccc1Cl)N1CCN(c2ccc(F)cc2)CC1	.	.	-2	-1	0%	.
Cc1nn(C)c(C)c1N1C(=O)c2cccc3c(N)ccc(c23)C1=O	31%[11.5 µM]	9%	22	135*	-4%	8
O=c1c(Cl)c2oc3ccccc3nc-2c2ccccc12	8%	-12%	13	18	22µM*	22
O=C(NCCc1ccccc1)c1ccc(Br)o1	5%	6%	-4	-1	0%	0
COc1ccc(OC)c(CCNC(=O)CCn2c(=O)c3cccn3c3cccnc32)c1	.	.	-6	-1	-1%	.
O=C(NCc1ccco1)c1ccc2c(c1)N(Cc1ccccc1)C(=O)CS2=O (stereo unspecified)	-3%	-4%	1	1	-1%	2
O=C(CN1C(=O)c2ccccc2C1=O)NC1CCCCC1	12%	.	-2	-1	.	-2
CC(=O)N1c2ccc(S(=O)(=O)NCC3CCC(C(=O)Nc4ccc(F)cc4)CC3)cc2CC1C (stereo unspecified)	.	.	4	0	-1%	.
COC(=O)Cn1c2ccc(OC)cc2c2nc3ccccc3nc21	9%	6%	-5	0	0%	2
COc1ccc(C(=O)NC(=S)Nc2ccc(CN3CCOCC3)cc2)cc1	-10%	-3%	1	1	5%	7
CC[n+]1c(/C=C/Nc2ccccc2)oc2ccc(OC)cc21	17%	-3%	14	0	13µM*	10
COc1cccc(NC(=O)CCC(=O)Nc2cccc(OC)c2)c1	-18%	12%	2	0	5%	-1
CN(C)c1ccc(/C=C/c2cc[n+]([O-])cc2)cc1	?	11%	2	61*	0%	.
CC(=O)c1ccc(NC(=O)COc2ccccc2-c2nc(-c3ccc(C)cc3)no2)cc1	.	.	0	0	-4%	.
COc1cc(N2CCCC2)c(OC)cc1/C=C(/C#N)c1ccc(F)cc1	-14%	-27%	-7	7	14µM*	2
c1ccc(Nc2nc3ccccc3n3cnnc23)cc1	22%	-2%	34*	-1	2%	3
SMILES	MBNL1 CUG block	CBFb-RUNX1 inh	TRHR PAM	TRHR ag	Epigenetic derep	IL-2 act
O=C(COC(=O)CC(c1ccccc1)c1ccccc1)NCc1ccc(Cl)cc1	5%	-3%	-6	4	0%	-3
CO[C@@H]1c2cc(F)ccc2/C(=C\CCOC(=O)C/C=C/c2ccccc2)[C@H]1C	.	-1%	.	.	0%	.
C=CCC1=C/C(=C\c2c(N)n3nc(CC(=O)N4CCCC4)sc3nc2=O)C=C(OC)C1=O	?	.	7	187*	.	1
O=C(O)[C@H]1CCCC[C@H]1C(=O)Nc1ccc(Nc2ccccc2)cc1	2%	-17%	0	0	-2%	1
CC(=O)c1cccc(NC(=O)CCn2nc(C)c(S(=O)(=O)N3CCCCC3)c2C)c1	.	.	-4	-1	11%	.
COCCCNc1ccnc2c(Cl)cccc12	3%	-3%	37*	1	-1%	0
CCn1cc(Br)c(C(=O)NC(C)c2ccccc2)n1 (stereo unspecified)	-13%	0%	2	0	0%	72*
Cc1ccc(SCc2[nH]nc3c2C2(C(=O)Nc4ccc(F)cc42)C(C#N)=C(N)O3)cc1 (stereo unspecified)	4%	-8%	3	0	0%	0
CC(=O)Nc1ccc2sc(C)nc2c1	.	3%	37*	-1	-2%	0
CCc1cc2c(cc3c(=O)n(CC(=O)N4CCCCC4)ncn32)s1	.	.	0	0	-1%	.
O=C(Nc1ccc(F)cc1)Nc1cccc(Br)c1	.	.	.	.	.	-1
CCOC(=O)c1c(C)oc2nc(C)nc(NCCCN3CCN(c4ccccc4OC)CC3)c12	.	.	4	-1	-1%	.
COc1ccc(-n2ncc(C(C)NS(=O)(=O)c3cccs3)c2C)cc1 (stereo unspecified)	-4%	.	31*	-1	.	-2
CC(OC(=O)/C(C#N)=C/c1ccc(N(C)C)cc1)C(=O)N(C)c1ccccc1 (stereo unspecified)	.	.	24	49*	.	0
CSc1nsc(/C=C/Nc2ccc(C(=O)O)cc2)c1C#N	86%	0%	0	2	2%	-5
CCOC(=O)c1ccc(-c2ccc(/C=C(\C#N)C(=O)NCc3cccs3)o2)cc1	.	-16%	-6	0	2%	61*
COc1cc(NC(=O)c2cccc(Br)c2)nc(OC)n1	-11%	0%	34*	-3	-3%	2
C=CCNC(=O)c1onc(CSc2cccc3ccccc23)c1C(=O)O	4%	-1%	33*	0	-2%	0
COc1ccc(/C=C/C(=O)c2ccc(C(=O)/C=C/c3ccc(OC)c(OC)c3)cc2)cc1OC	10%	.	-1	9	.	1
Cc1cc(=O)oc2cc(O)c(O)cc12	.	.	.	.	2%	.
O=C(CN1C(=O)c2cccnc2Sc2ccccc21)Nc1cc(F)ccc1F	.	.	-7	0	1%	.

Assay outcomes from PubChem BioAssay.
